According to PubChem BioAssay (NCATS):
Results filed as inconclusive are left out. The source made the active and inactive calls. Unless noted, calls follow the shape of the dose curve; as a rule, active = well fitted curve in either direction with a large enough effect (not every such curve was filed as active); inconclusive = small, poorly fitted or top-dose-only effect, or another doubt; inactive = flat fitted curve, though single readings scatter.

What was measured:
[1] = AP1 Signaling Pathway (AID 357); settings: ME-180 AP-1-bla reporter, EGF-induced, beta-lactamase ratio, 5 h; at 17.2 µM (top of the series) unless noted;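 also: ME-180 reporter cells stimulated with EGF at its EC50 level; % is scaled to controls: 0 for no effect and ±100 for the full control effect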
Procedure, shortened: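 A ratiometric CCF4 readout (405 nm excitation; 460 and 530 nm emission) quantified AP-1-driven beta-lactamase in ME-180 cells after 5 h with compound and EC50 EGF; AC50 values were derived for activators and inhibitors.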

[2] = NFAT Signaling Pathway (AID 444); settings: Jurkat NFAT-bla M1, carbachol, beta-lactamase ratio, 5 h; at 17.2 µM (top of the series) unless noted;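 also: carbachol stimulus at about its EC50 of 1 µM final; % is scaled to controls: 0 for no effect and ±100 for the full control effect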
Procedure, shortened: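 Read-out: CCF4 FRET ratio (460 nm/530 nm) after 1 h RT dye loading, used for %activity and AC50 from titration series. Cells: Jurkat NFAT-β-lactamase/M1 line, treated with compound plus 1 uM carbachol for 5 h, 37 °C.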

[3] = Stat Signaling Pathway (AID 446);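 also: ME-180 cervical cancer cells given 40 pM IL-6 alongside compound; SIE-controlled beta-lactamase reporter measured as 460/530 nm FRET emission ratio; % is scaled to controls: 0 for no effect and ±100 for the full control effect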
Procedure, shortened: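 Reporter line: ME-180 cervical carcinoma, SIE-beta-lactamase. Treatment: compound with 40 pM IL-6, 5 hrs, 37 C, in low-serum OPTI-MEM with 10 mM HEPES pH 7.3. Detection: 460/530 nm fluorescence.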

[4] = molecular target: Glucocorticoid receptor (Homo sapiens) (UniProt P04150); experiment: GR-GFP Redistribution (AID 450;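 active = compounds whose dose series gives a full or clear partial fitted curve of increased nuclear translocation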; also: potency is read from the fitted curve at half-maximal effect); settings: U2OS GR-GFP nuclear translocation, laser cytometry, 2 h
Chain of Glucocorticoid receptor (Homo sapiens) (P04150 whole entry, looked up): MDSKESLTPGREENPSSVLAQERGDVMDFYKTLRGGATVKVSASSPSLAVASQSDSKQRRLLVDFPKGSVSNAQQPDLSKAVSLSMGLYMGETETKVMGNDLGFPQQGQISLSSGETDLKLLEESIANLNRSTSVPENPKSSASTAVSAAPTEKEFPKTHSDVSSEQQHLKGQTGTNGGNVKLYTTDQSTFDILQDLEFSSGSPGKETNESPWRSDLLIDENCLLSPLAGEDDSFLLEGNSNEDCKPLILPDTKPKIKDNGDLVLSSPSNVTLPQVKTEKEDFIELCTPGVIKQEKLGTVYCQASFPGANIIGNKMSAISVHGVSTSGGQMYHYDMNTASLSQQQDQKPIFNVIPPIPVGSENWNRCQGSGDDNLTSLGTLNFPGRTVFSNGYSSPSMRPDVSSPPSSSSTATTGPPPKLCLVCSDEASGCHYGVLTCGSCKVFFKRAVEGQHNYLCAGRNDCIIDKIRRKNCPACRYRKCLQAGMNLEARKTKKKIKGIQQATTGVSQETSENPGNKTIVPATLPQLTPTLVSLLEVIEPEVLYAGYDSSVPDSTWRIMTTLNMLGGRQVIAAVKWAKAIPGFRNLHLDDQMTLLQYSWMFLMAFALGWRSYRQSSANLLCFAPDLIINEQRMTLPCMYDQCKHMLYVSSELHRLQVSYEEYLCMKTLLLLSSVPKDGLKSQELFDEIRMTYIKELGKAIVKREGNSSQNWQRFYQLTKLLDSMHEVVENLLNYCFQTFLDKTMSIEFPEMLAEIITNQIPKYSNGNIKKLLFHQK

CC1=NOC2(C)Nc3ncnn3C(c3ccccc3)C12 (stereo not drawn)
inactive: activity change, negative = inhibition [1] 20.5% | activity change, negative = inhibition [2] -2.94% | outcome [3] | Potency [4] > 20.6 µM

CCCCCCn1c(O)c(C=NCCCn2ccnc2)c(=O)[nH]c1=O
inactive: activity change, negative = inhibition [1] -8.92% | activity change, negative = inhibition [2] -9.29% | outcome [3] | Potency [4] > 20.6 µM

C=CCOC(=O)C1=C(C)OC(N)=C(C#N)[C@@]12C(=O)N(CC(N)=O)c1ccccc12
inactive: activity change, negative = inhibition [1] 6.24% | activity change, negative = inhibition [2] -10.1% | outcome [3] | Potency [4] > 20.6 µM

O=c1[nH]c(=O)n(Cc2ccco2)c(O)c1C=NCCCn1ccnc1
inactive: activity change, negative = inhibition [1] 10% | activity change, negative = inhibition [2] -8.42% | outcome [3] | Potency [4] > 20.6 µM

CC(=O)CC(C)(C)n1c[n+](C)nn1
inactive: activity change, negative = inhibition [1] -8.26% | activity change, negative = inhibition [2] -3.99% | outcome [3] | Potency [4] > 20.6 µM

CCOC(=O)[C@]1(C#N)[C@@H]2C=CC(C(C)=O)=CN2[C@@H](C(N)=O)[C@@H]1c1ccsc1
inactive: activity change, negative = inhibition [1] -0.365% | activity change, negative = inhibition [2] -15.2% | outcome [3] | Potency [4] > 20.6 µM

CC1(C)NCCN2C(=O)CSC21 (stereo not drawn)
inactive: activity change, negative = inhibition [1] 17.6% | activity change, negative = inhibition [2] 0.762% | outcome [3] | Potency [4] > 20.6 µM

COc1ccc2c(c1OC)C(=O)OC2c1c(O)n(C2CCCCC2)c(=O)[nH]c1=O (stereo not drawn)
inactive: activity change, negative = inhibition [1] -13.3% | activity change, negative = inhibition [2] -3.36% | outcome [3] | Potency [4] > 20.6 µM

CCCSP1(=S)NCCCO1 (stereo not drawn)
inactive: activity change, negative = inhibition [1] 32.4% | activity change, negative = inhibition [2] 2.72% | outcome [3] | Potency [4] > 20.6 µM

CC(C)(C)OC(=O)c1c(N)n(Cc2ccco2)c2nc3ccccc3nc12
inactive: activity change, negative = inhibition [1] -26.4% | activity change, negative = inhibition [2] 5.75% | outcome [3] | Potency [4] > 20.6 µM

Cc1ccc(C)c(C2(O)CC(C)N(C)CC2C)c1 (stereo not drawn)
inactive: activity change, negative = inhibition [1] 22.9% | activity change, negative = inhibition [2] 9.11% | outcome [3] | Potency [4] > 20.6 µM

CCN(CC)c1ccc(N=Cc2c(O)n(-c3ccccc3C)c(=O)[nH]c2=O)cc1
inactive: activity change, negative = inhibition [1] -21.6% | activity change, negative = inhibition [2] -29.8% | outcome [3] | Potency [4] > 20.6 µM
